Inconclusive results are not listed. Calls of active or inactive are those of the source. The call rests on the fitted dose curve; in most records, active means well fitted activation curve with a large enough effect in the repeat runs; inconclusive means weak or mixed curves; inactive means no such curve, though single readings can be large or run the other way.
Experiment: qHTS assay to identify small molecule agonists of the estrogen related receptor signaling pathway with the pleiotropic PPARgamma coactivator (PGC) (AID 1224823)
Conditions: ERR/PGC reporter cell line, luciferase agonist mode; series mostly up to 46.1 µM
Method in brief: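 Compounds dissolved in DMSO are added by pin tool to PGC/ERR cells that have settled for 6 h, and incubation continues 18 h at 37 C. Reporter output is measured as One-Glo luminescence.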

Potency, inactive:
COC(=O)c1c(C)[nH]c(C)c1C(=O)c1ccccc1Cc1ccccc1, Cc1ccccc1/C=C/C1=NCCN1, CCCc1c(-c2ccc(O)cc2)nn(-c2ccc(O)cc2)c1-c1ccc(O)cc1, Clc1ccc(N2CCN(Cc3cc4ccccn4n3)CC2)cc1, O=[N+]([O-])c1ccc(CNc2nc(NCc3cccc(C(F)(F)F)c3)nc3nc[nH]c23)cc1, N=C(N)c1ccc(N)cc1, CC(C)[C@H](NC(=O)OCc1ccccc1)C(=O)N[C@H](C=O)Cc1ccccc1, CCCCCCCC/C=C\CCCCCCCC(=O)NCCc1ccc(O)c(O)c1, COc1ccc(-c2cc(=O)c3c(O)c(OC)c(OC)cc3o2)cc1O, CCCCCCN(CCCCCC)C(=O)Cc1c(-c2ccc(F)cc2)[nH]c2ccccc12

— PubChem BioAssay (Tox21)
